High-throughput results from PubChem BioAssay.
Sampled rows, rich in hits. Any-hit rate of the full collection: about 4.1%.
FMDV inh: antivirals against foot and mouth disease virus | FMDV antiviral cell-based qHTS | Potency, µM (series often up to 57.9 µM), for inactives: top-dose activity change, negative = inhibition, hits mostly inhibitors | 1.2% of 410,000 active | AID 1159524; calls by dose curve; tested in HEK293T cells; note: read-out not given here; nearly all actives have a fitted effect of over 45% in size
AMA1-RON2 inh: disrupts binding of P. falciparum AMA1 to RON2; AlphaScreen AMA1-biotinylated RON2 peptide binding; Potency, µM (series often up to 58.2 µM), inactives show at the highest dose activity change, negative = inhibition, hits mostly inhibitors; 0.2% of 360,000 active;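 note: 0% = vehicle wells and -100% = peptide control; nearly all actives have a fitted effect of over 45% in size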
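AMA1 (3D7) with his tag at 25 nM final met compounds first, then biotinylated RON2 peptide at 25 nM; detection used donor plus acceptor beads, 10 µg/mL apiece, read by AlphaScreen after 30 min at room temperature.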
AmpC inh detg: inhibitors of E. coli AmpC beta-lactamase with detergent; P00811; AmpC hydrolysis of nitrocefin, absorbance 480 nm, 0.01% Triton; Potency, µM (doses to about 114 µM), for the others: at the highest dose activity change, negative = inhibition, usual class: inhibitors; 0.041% of 370,000 active; AID 485294;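 note: 0% = no-compound wells and -100% = no-enzyme wells; nearly all actives have a fitted effect of over 25% in size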
Target sequence (P00811 whole entry, looked up): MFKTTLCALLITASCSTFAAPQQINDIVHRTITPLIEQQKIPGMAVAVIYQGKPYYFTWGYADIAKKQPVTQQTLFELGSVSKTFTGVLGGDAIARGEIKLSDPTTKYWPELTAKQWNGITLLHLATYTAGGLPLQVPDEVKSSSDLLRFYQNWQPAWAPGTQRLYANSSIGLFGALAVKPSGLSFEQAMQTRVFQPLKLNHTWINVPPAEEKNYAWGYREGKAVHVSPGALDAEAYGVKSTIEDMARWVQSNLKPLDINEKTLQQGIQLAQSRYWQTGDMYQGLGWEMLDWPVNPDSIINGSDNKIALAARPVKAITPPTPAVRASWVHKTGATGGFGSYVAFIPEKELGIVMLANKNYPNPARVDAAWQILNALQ
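20 mM phosphate pH 7.0 + 0.01% (detergent screen) or 0.0001% Triton X-100; 5.3 nM AmpC reagent; cpd preinc 15 min RT; nitrocefin (800 uM stock) to start; A480 q20 s × 4 min; Activity was normalised to no-enzyme and no-compound control wells.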
AmpC no deterg: AmpC beta-lactamase inhibition without detergent; P00811; Potency, µM (top dose mostly 57.1 µM), for the others: top-dose activity change, negative = inhibition, most hits filed as inhibitors; 0.52% of 330,000 active; AmpC nitrocefin hydrolysis, absorbance 480 nm, 0.0001% Triton;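 note: plate controls were no compound for no effect and no enzyme for full effect; nearly all actives have a fitted effect of over 20% in size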
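20 mM phosphate pH 7.0 + 0.01% (detergent screen) or 0.0001% Triton X-100; 5.3 nM AmpC reagent; cpd preinc 15 min RT; nitrocefin (800 uM stock) to start; A480 q20 s × 4 min; Activity was normalised to no-enzyme and no-compound control wells.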
Sm TGR block: S. mansoni TGR enzyme inhibition | purified TGR, DTNB reduction, TNB absorbance 405 nm | Potency, µM (series often up to 114 µM), without a hit: at the highest dose activity change, negative = inhibition, most hits filed as inhibitors | 3% of 360,000 active | AID 485364; note: nearly all actives have a fitted effect of over 60% in size
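Kinetic colorimetric format: TGR-catalysed, NADPH-driven DTNB reduction monitored via TNB absorbance. Enzyme dispensed at 20 nM; compound exposure 15 min at room temperature before reaction start.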
An asterisk follows results filed as active; ? = inconclusive; · = no result given; [ ] = remark or other dose. Unless noted, calls come from the whole dose curve; as a rule, active = well fitted curve in the direction sought with a large enough effect; inconclusive = small, poorly fitted or top-dose-only effect, or another doubt; inactive = no such curve, though single readings can be large; an effect the other way counts as inactive or inconclusive. Unless noted, % is set by controls: 0 for no effect and ±100 for the full control effect; potency is the fitted concentration of half-maximal effect.

SMILES	FMDV inh	AMA1-RON2 inh	AmpC inh detg	AmpC no deterg	Sm TGR block
O=C(NCCCN1CCOCC1)c1ccccc1	-23.4%	0.3%	-2.1%	-8.3%	-3.6%
Cc1cc(C)n(Cc2cccc(C(=O)NCC3Cc4cccc(-c5ncccn5)c4O3)c2)n1 (stereo not given)	-8.0%	·	·	·	·
CCC(=O)N1CCc2cc(S(=O)(=O)NC(Cc3ccccc3)C(=O)NCc3cccc(OC)c3)ccc21 (stereo not given)	21.1%	·	2.7%	·	-5.5%
O=C(COC(=O)c1ccccc1)Nc1ncc([N+](=O)[O-])s1	11.4%	-1.2%	·	-59.2%	·
CCOC(=O)c1ccc(Nc2nc3ccccc3n3c(C)nnc23)cc1	0.3%	·	19.4%	·	4.9%
Cc1cc(C(=O)CSc2nc3ccccc3[nH]2)c(C)n1Cc1ccco1	-71.9%	-22.3%	-13.0%	-56.5%	-2.9%
Cc1onc(-c2ccccc2)c1C(=O)Nc1ccc(OC(C)C)cc1	0.708µM*	-8.1%	?	-13.3%	3.0%
Cn1c2ccccc2c2cc(C(=O)N3CCOc4ccc(C(C)(O)CCn5cccn5)cc4C3)ccc21 (stereo not given)	-10.2%	·	·	·	·
O=C(/C=C/c1ccc(-c2ccccc2[N+](=O)[O-])o1)c1ccccc1	4.3%	-8.6%[11.6 µM]	-2.8%	3.5%	?
O=C1CC(SCc2nc3ccccc3[nH]2)C(=O)N1c1ccc(F)cc1 (stereo not given)	-0.7%	80.0%	2.8%	-18.5%	44.7µM*
COc1ccc(NC2=C(Cl)C(=O)N(c3ccccc3)C2=O)c(OC)c1	-22.0%	-0.5%	0.3%	-17.9%	5.62µM*
CCC(=O)OC1(C)C(=O)C2=COC(c3ccc(OC)cc3)=CC2=C(Br)C1=O (stereo not given)	7.8%	?	1.1%	-24.4%	11.2µM*
CCc1ccc(NC(=O)CN2C(=O)c3ccccc3Sc3ccc(C(=O)N4CCCC4)cc32)cc1	-9.2%	·	1.6%	·	-0.3%
COc1ccc(NS(=O)(=O)c2ccc(-c3n[nH]c(=S)n3Cc3ccccc3)cc2)cc1	-17.0%	92.5%	2.8%	7.94µM*	0.0%
Cc1ccccc1-c1nc(CS(=O)(=O)CC(=O)N(C)C2CCCCC2)c(C)o1	?	-5.9%	?	76.5%	8.91µM*
CN(C)CCCN1C(=O)c2cccc3c(Br)ccc(c23)C1=O	-12.0%	-14.5%	-3.4%	33.5%	8.91µM*
Cc1ccc(CNC(=O)C2CCN(S(=O)(=O)c3ccc4c(c3)CC(C)N4C(=O)C3CCC3)CC2)o1 (stereo not given)	?	-10.1%	?	52.7%	39.8µM*
COc1ccc(NC(=O)CSC2=Nc3ccccc3C3=NC(Cc4ccccc4)C(=O)N23)cc1 (stereo not given)	9.5%	·	-0.4%	·	2.0%
N#Cc1c(N)nc2c3c(sc(=N)c2c1N)NC(=O)CC3c1ccccc1 (stereo not given)	-4.5%	67.8%	2.7%	-38.9%	5.7%
N#Cc1cc(Oc2cccc3cccnc23)c(-n2nnc3ccccc32)cc1C#N	15.8µM*	12.8%	0.4%	-8.6%	?
CCOc1ccc(CCNC(=O)c2cc3c(-c4ccccc4F)nn(C)c3s2)cc1	?	·	9.7%	·	3.6%
CCNC(=S)Nc1ccc(C)c(S(=O)(=O)Nc2ccccc2OC)c1	43.6%	-9.8%	3.9%	-2.6%	2.82µM*
Cc1ccc(NC(=O)c2cnc3sc(N4CCOCC4)nn3c2=O)cc1N(C)C	31.6µM*	·	-0.8%	·	-3.4%
Cc1cccc(C(=O)Nc2ccc(C(=O)OCc3cc(=O)n4c(C)csc4n3)cc2)c1	18.6%	·	-7.4%	·	-6.1%
Cn1c(=O)c2c(nc(NN=C3CCCCC3)n2C)n(C)c1=O	-2.1%	29.0%	-1.8%	-14.3%	12.6µM*
SMILES	FMDV inh	AMA1-RON2 inh	AmpC inh detg	AmpC no deterg	Sm TGR block
CCOC(=O)c1ccc(N2C(=O)c3[nH]nc(-c4ccc(OC)cc4)c3C2c2cccc(O)c2)cc1 (stereo not given)	31.6µM*	·	3.5%	·	1.6%
COC(=O)c1ccc(OC)c(Cn2c(=O)n(-c3ccc(C)cc3)c(=O)c3c2cnn3C)c1	-20.7%	·	-6.3%	·	-2.5%
CC(=O)c1ccc(OCc2cc(C(=O)N3CCC(c4ccncc4)CC3)no2)cc1	?	-4.0%	?	67.6%	44.7µM*
COc1ccccc1CCNC(=O)C(=O)NCC(c1cccs1)S(=O)(=O)c1ccc(C)cc1 (stereo not given)	0.0%	·	-0.4%	·	?
CCCCc1nc(Cl)c(CO)n1Cc1ccc(-c2ccccc2-c2nn[nH]n2)cc1	-21.7%	7.5%	?	-29.7%	6.1%
COc1cccc(-c2ccc(O)c(CNC(c3ccccc3)c3ccc(Cl)cc3)c2)n1 (stereo not given)	10.9%	·	·	·	·
Cc1ccnc(SC2CC(=O)N(c3ccc(Br)cc3)C2=O)n1 (stereo not given)	-2.5%	18.3%	-17.9%	-10.8%	50.1µM*
C=CCn1c(CCC(=O)O)ccc1-c1ccccc1	·	-11.7%	?	-32.1%	44.7µM*
Cc1ccc(CS(=O)(=O)c2ccc(C(=O)N3CCCCC3)cc2[N+](=O)[O-])cc1	?	-0.3%	-2.9%	-21.3%	17.8µM*
Fc1ccc(NC(=S)Nc2cccnc2)c(Cl)c1	24.0%	-0.6%	-12.0%	-19.0%	17.8µM*
CC1(C)Cc2c(C#N)c(N3CCN(C(=O)c4ccccc4)CC3)nc(-c3ccco3)c2CS1	-8.9%	-1.4%	2.2%	14.5%	3.16µM*
Cc1ccc(/C=C/C(=O)c2ccccc(=O)c2O)c(C)c1	?	59.3%	?	?	14.1µM*
CC(=O)N1c2ccc(S(=O)(=O)NCC3CCC(C(=O)NC(C)(C)C)CC3)cc2CC1C (stereo not given)	-3.4%	·	14.2%	·	2.0%
Cc1nn(-c2ccc3nncn3n2)c(C)c1CCC(=O)Nc1ccc(OC(F)(F)F)cc1	-13.3%	·	0.9%	·	1.1%
COc1ccc(N2CCCC2)c(NC(=O)c2ccc(Br)o2)c1	?	?	10.8%	-28.7%	44.7µM*
Cc1ccc(CN2C(=O)C3(c4ccccc42)N(c2cccc(F)c2)C(=O)CS3(=O)=O)cc1 (stereo not given)	?	·	-3.2%	·	16.3%
Cc1cc(-c2csc(NC(=O)c3ccc(=O)n(C)n3)n2)c(C)n1CC1CCCO1 (stereo not given)	?	-13.2%	-2.9%	44.6%	35.5µM*
O=[N+]([O-])c1cc(S(=O)(=O)NCCCN2CCOCC2)ccc1Cl	-5.3%	0.3%	-11.3%	-2.9%	44.7µM*
CN(Cc1ccccc1F)c1nc(-c2cccnc2)nc2ccccc12	?	-20.2%	?	53.4%	-0.3%
